The source of these data is PubChem BioAssay (Tox21).

Molecules are shown by their SMILES. Inconclusive results are not listed. Entries that show only a call come without a potency. Active and inactive are the calls of the source. The call rests on the fitted dose curve.

The nature of the assay: qHTS assay to identify small molecule agonists of the NFkB signaling pathway - cell viability counter screen (AID 1159515). Further: nearly all actives have a fitted effect of over 55% in size. Particulars: NFkB-bla ME-180 viability, CellTiter-Glo luminescence, 5 h; series mostly up to 61 µM. An excerpt: National Center for Advancing Translational Sciences [NCATS]
NIH Chemical Genomics Center [NCGC]
U.S. Environmental Protection Agency [EPA]
National Institutes of Environmental Health Sciences [NIEHS]
National Toxicology Program [NTP]
U.S. Food and Drug Administration [FDA]
Transcription factors and their stimulated target gene expression play pivotal roles across many cellular processes including responses to environmental stimuli. Proper regulation of associated pathways is critical to maintain cell health and function. Constitutive activation of transcription factor pathways has been implicated in tumors as it may block cellular functions such as apoptosis and lead to invasion and metastasis. One important transcription factor that stimulates gene expression in response to cytokines, UV radiation, and other stimuli is nuclear factor-kappa B (NFkB). To measure activation of the NFkB pathway, the CellSensor NFkB-bla ME-180 cell line (Life Technologies, Carlsbad, CA) that stably expresses beta-lactamase reporter gene under the regulation of a NF-kB response element was used. This assay allows measurement of the NFkB pathway activity induced by compounds in a ME-180 cell line. This system quantitates NF-kB activity using a FRET-based assay system where beta-lactamase expression disrupts FRET, allowing for fluorescent measurement of activity. This cell line has been used to screen the Tox21 10K compound library and to identify compounds that induce the NFkB pathway activity. The cytotoxicity of the Tox21 compound library against the NFkB-bla ME-180 cell line was tested in parallel by measuring cell viability using the CellTiter-Glo assay in the same wells.
Tox21 Assay Protocol Summary:
NFkB-bla ME-180 cells were dispensed at 2,000 cells/6 uL of assay medium per well into black wall/clear-bottom 1536-well plates using a Multidrop Combi (ThermoFisher Scientific, Waltham, MA) dispenser. After the assay plates were incubated at 37 C and 5% CO2 for an overnight, 23 nL of compounds dissolved in DMSO, positive controls or DMSO only was transferred to the assay plate by a Pintool station (Kalypsys, San Diego, CA). The assay plates were incubated at 37 C and 5% CO2 for 5 hr. One uL of LiveBLAzer B/G FRET substrate (Life Technologies) was added using a Flying Reagent Dispenser (Aurora Discovery, San Diego, CA) and the plates were incubated at room temperature for 1.5 hr. Fluorescence intensity (405 nm excitation, 460 nm and 530 nm emissions) was measured using an Envision plate reader (PerkinElmer, Shelton, CT). For cytotoxicity, 3 ul/well of CellTiter-Glo reagent was added into the assay plates using an FRD. After 30 min incubation at room temperature, the luminescence intensity was measured using a ViewLux plate reader (PerkinElmer).
With `CC1=CC[C@H](C(C)C)C=C1`, the Potency result was “inactive”.

In the case of `CC(C)CC(=O)C1C(=O)c2ccccc2C1=O`, the Potency entry was “inactive”. Still for that read-out and setting: as for `COC(=O)c1ccc(I)cc1S(=O)(=O)NC(=O)Nc1nc(C)nc(OC)n1`, the entry is “inactive”. `Brc1c2ccccc2c(Br)c2ccccc12`: the activity, negative = cytotoxic was -0.607% [at 6.95 µM] (inactive). As for `CCN(CC)c1ccc2c(-c3ccccc3C(=O)O)c3ccc(=[N+](CC)CC)cc-3oc2c1`, the Potency result is “inactive”.

For `O=C(O)c1ccccc1Cl`, the Potency result is “inactive”.

On to `CCN(CC)CCNc1ccc(CNC=O)c2sc3ccc(OC)cc3c(=O)c12`, for which the Potency result was “inactive”. Same read-out and setting: as for `COc1ccc(C(=O)N2CCN(CC(=O)N3CCOCC3)CC2)cc1`, the entry is “inactive”.

Regarding `CC(C)Cc1ccc(C(C)C(=O)OCc2ccccn2)cc1` (stereo not given), the Potency result is “inactive”. `C[C@H]1C[C@H]2[C@@H]3CCC4=CC(=O)C=C[C@]4(C)[C@@]3(Cl)[C@@H](O)C[C@]2(C)[C@@]1(O)C(=O)CO`: the Potency entry was “inactive”. `CC(C)(C)Cl`: the Potency result is “inactive”. In the case of `CCC(CC)Nc1ccc(C)c(C)c1`, the Potency result is “inactive”.

With `CN(C)c1ccc(C(c2ccccc2)c2ccc(N(C)C)cc2)cc1`, the Potency entry is “inactive”.

Turning to `O=[N+]([O-])c1ccc(NCCO)c(OCCO)c1`, the Potency entry was “inactive”. On the same count and under the same terms, as for `CC(C)O.CC(C)O.CCOC(=O)/C=C(\C)O.CCOC(=O)/C=C(\C)O.[Ti]`, the entry is “inactive”; as for `CCCCC1=NC2(CCCC2)C(=O)N1Cc1ccc(-c2ccccc2-c2nn[nH]n2)cc1`, “inactive”; as for `CCCCC(=O)OCC(=O)[C@H]1[C@H](C)C[C@H]2[C@@H]3C[C@H](F)C4=CC(=O)C=C[C@]4(C)[C@@]3(F)[C@@H](O)C[C@@]21C`, “inactive”. Still for that read-out and setting: as for `CCCCCCc1ccc(-c2ccc(C#N)cc2)cc1`, the entry is “inactive”. The same measure, in the same setting: the entry for `CC1CCC(=O)C1=O` (stereo not given) is “inactive”; for `COc1cc2nc(N(C)CCCNC(=O)C3CCCO3)nc(N)c2cc1OC` (stereo not given) it is “inactive”; for `COc1ccc(C(=O)c2ccc(OC)cc2O)c(O)c1` it is “inactive”. `CC/C=C\CCOC(=O)CC`: the Potency result is “inactive”.

For `COCCCN1CCC(NC(=O)c2cc(Cl)c(N)c3c2OCC3)CC1`, the Potency result is “inactive”. Still for that read-out and setting: the entry for `CCCCCCCCCCCCCCCCOS(=O)(=O)O` is “inactive”; for `N=c1ccn2c(n1)O[C@H]1[C@H](O)[C@@H](CO)O[C@H]12` it is “inactive”; for `CCOc1ccc(N)c([N+](=O)[O-])c1` it is “inactive”.

Turning to `CC(C)(CO)[N+](=O)[O-]`, the Potency entry is “inactive”. Still for that read-out and setting: as for `C=CC1CC2C=CC1C2` (stereo not given), the entry is “inactive”. On the same count and under the same terms, the entry for `CCCCCCCCCCO[C@@H]1O[C@H](CO)[C@@H](O)[C@H](O)[C@H]1O` is “inactive”; for `COc1ccnc(CS(=O)c2nc3ccc(OC(F)F)cc3[nH]2)c1OC` (stereo not given) it is “inactive”; for `Cc1cc(N)c2cc(NC(=O)Nc3ccc4nc(C)cc(N)c4c3)ccc2n1` it is “inactive”. Still for that read-out and setting: the entry for `Nc1ccc([N+](=O)[O-])c(C(F)(F)F)c1` is “inactive”; for `Cc1[nH]c(C)c(Cl)c(=O)c1Cl` it is “inactive”; for `O=[N+]([O-])c1cccc(S(=O)(=O)O)c1` it is “inactive”. As to `C=C(C)C(=O)OCCOCC`, the Potency entry was “inactive”. With `CN(C)C(=O)NC1(c2ccccc2)CCN(CC[C@@]2(c3ccc(F)c(F)c3)CN(C(=O)c3ccccc3)CCO2)CC1`, the Potency result was “inactive”.

Take `CC1=CCCC(C)(C)C12CCC(C)O2` (stereo not given): the Potency entry is “inactive”.

With `C[C@@H]1C[C@H]2[C@@H]3CCC4=CC(=O)C=C[C@]4(C)[C@@]3(F)[C@@H](O)C[C@]2(C)[C@@]1(O)C(=O)COC(=O)c1ccncc1`, the Potency entry was “inactive”. The same measure, in the same setting: as for `Cc1cccc(C)c1NC(=O)CN(CC(=O)O)CC(=O)O`, the entry is “inactive”. Still for that read-out and setting: the entry for `CCC(=O)O[C@]1(C(=O)CCl)[C@@H](C)C[C@H]2[C@@H]3CCC4=CC(=O)C=C[C@]4(C)[C@@]3(F)[C@@H](O)C[C@@]21C` is “inactive”.
